Compound activity as filed in PubChem BioAssay.
Rows were chosen to be rich in hits. Some 7.9% of all compounds tested hit in one or more screens of this group.
HT1080NT lethal: kills 2HG-producing HT-1080-NT fibrosarcoma cells. HT-1080-NT fibrosarcoma viability, CellTiter-Glo ATP luminescence, 48 h. Potency, µM (titrated, usually from 46.1 µM), without a hit: at the highest dose activity, negative = less viability, most hits filed as cytotoxic. 1.6% of 360,000 active;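 note: NT is the 2HG producing partner of a matched IDH1 knockdown line; 0% = DMSO-treated cells and -100% = media-only wells without cells; nearly all actives have a fitted effect of over 55% in size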
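A 48-hour cytotoxicity screen used HT-1080-NT cells plated 2 hours before compound delivery. ATP-based CellTiter-Glo luminescence measured viability, normalized to DMSO and no-cell controls.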
SW480 rerep: DNA re-replication induction in SW480 cells. SW480 DNA re-replication, Hoechst DNA content imaging, 48 h. Potency, µM (series often up to 46.1 µM), for inactives: top-dose re-replication activation, actives largely listed as activators. 1.8% of 340,000 active. AID 624297; note: % of control where 0% means no effect; nearly all actives have a fitted effect of over 55% in size
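Per well, 250 cells were exposed to pinned compound for 48 hr. Nuclear DNA was visualised with Hoechst (40 min, 37 C) and total object intensity recorded by fluorescence scanning.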
KB-V1 MDR tox: kills drug-selected multidrug resistant KB-V1 cells | KB-V1 MDR cells viability, CellTiter-Glo, 72 h | Potency, µM (titrated, usually from 46.1 µM), actives largely listed as cytotoxic | 3.4% of 400,000 active; note: % is set by controls: 0 for no effect and ±100 for the full control effect; nearly all actives have a fitted effect of over 60% in size
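In this primary screen, KB-V1 cells overexpressing P-gp are incubated with library compounds (lowest to highest concentration) for 72 h at 37 degrees C before a luminescent ATP viability read.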
HT1080 IDH1KD tx: HT-1080 IDH1 knockdown cell toxicity (counter line); Potency, µM (top dose mostly 46.1 µM), for the others: at the highest dose activity, negative = toxicity, usual class: cytotoxic; AID 686971; 2% of 360,000 active; HT-1080 IDH1 knockdown viability, ATP luminescence, 48 h;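 note: 0% = DMSO wells and -100% = cell-free medium wells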
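Knockdown cells (IDH1KD HT-1080) received compounds 2 h after plating at 750 cells/well and were kept 48 h at 37 °C in 5% FBS RPMI. A CellTiter-Glo luminescence read gave % activity for curve fitting.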
KB-3-1 cytotox: kills parental KB-3-1 adenocarcinoma cells | Potency, µM (series often up to 46.1 µM), hits mostly cytotoxic | 1.4% of 400,000 active | KB-3-1 viability, CellTiter-Glo ATP luminescence, 72 h | AID 1347075; note: % is set by controls: 0 for no effect and ±100 for the full control effect; nearly all actives have a fitted effect of over 60% in size
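Parental KB-3-1 adenocarcinoma cells in phenol-red-free DMEM with 10% FBS were pin-treated with compounds at several concentrations, incubated 72 h at 37 °C, and viability read by CellTiter-Glo luminescence; concentration-effect curves were fitted after normalization.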
MCF10A rereplic: induces DNA re-replication in MCF 10a normal breast cells; AID 624296; 2.9% of 350,000 active; MCF 10A DNA re-replication, Hoechst nuclear intensity, 48 h; Potency, µM (highest dose often 46.1 µM), inactives show at the top dose activity, positive = re-replication, most hits filed as activators; note: % of control where 0% means no effect; nearly all actives have a fitted effect of over 50% in size
* hit, by the source's call; ! = a repeat was not active; [ ] = another dose, or the depositor's remark. Calls come from the whole dose curve; as a rule, active = well fitted curve in the direction sought with a large enough effect; inconclusive = small, poorly fitted or top-dose-only effect, or another doubt; inactive = no such curve, though single readings can be large; an effect the other way counts as inactive or inconclusive. Potency is the fitted concentration of half-maximal effect.

COc1cccc2c(=O)c3ccoc3n(C)c12 was read as HT1080NT lethal -1.2%, SW480 rerep -46.1%, KB-V1 MDR tox inactive, HT1080 IDH1KD tx 3.9%, KB-3-1 cytotox inactive and MCF10A rereplic -0.7%.
For Cc1ccc(-c2cc(-c3ccc(C)cc3O)[nH]n2)cc1 the results were HT1080NT lethal -4.4%, SW480 rerep 0.4%, KB-V1 MDR tox inactive, HT1080 IDH1KD tx 3.0%, KB-3-1 cytotox inactive and MCF10A rereplic -1.3%.
Screening Cc1cc(C)n(NC(=S)NC2CCCC2)c(=O)c1C#N returned HT1080NT lethal -3.6%, SW480 rerep inconclusive, KB-V1 MDR tox inactive, HT1080 IDH1KD tx -3.2%, KB-3-1 cytotox inactive and MCF10A rereplic 23.1µM*.
`N#Cc1ccc(Oc2cccc3cccnc23)c([N+](=O)[O-])c1` gave HT1080NT lethal 2.2%, SW480 rerep 11.9%, KB-V1 MDR tox 20.6µM*, HT1080 IDH1KD tx -0.2%, KB-3-1 cytotox inactive and MCF10A rereplic inconclusive.
CCCC(=O)Nc1ccc(C2C(=O)c3ccccc3C2=O)cc1 was read as HT1080NT lethal -9.4%, SW480 rerep -0.3%, KB-V1 MDR tox inconclusive, HT1080 IDH1KD tx -1.3%, KB-3-1 cytotox inconclusive and MCF10A rereplic 2.1%.
Screening CCOC(=O)C1(Cc2cccc(F)c2)CCN(Cc2nc(CC)[nH]c2C)CC1 returned HT1080NT lethal inconclusive, SW480 rerep 5.8µM*, KB-V1 MDR tox inactive, HT1080 IDH1KD tx -16.4%, KB-3-1 cytotox inactive and MCF10A rereplic 12.6µM*.
`O=C(/C=C/c1ccccc1)NC(=S)Nc1ccccc1` gave HT1080NT lethal -6.1%, SW480 rerep inconclusive, KB-V1 MDR tox inconclusive, HT1080 IDH1KD tx 1.1%, KB-3-1 cytotox inactive and MCF10A rereplic -10.9%.
For CC(=O)c1c(C)[nH]c(C(=O)C(C)Sc2nnc(NC3CC3)s2)c1C (stereo unspecified) the results were HT1080NT lethal 4.3%, SW480 rerep -2.4%, HT1080 IDH1KD tx -27.2% and MCF10A rereplic 18.4µM*.
Screening COc1cc2c(cc1OC)CN(CC(=O)Nc1ccc(C)c(S(=O)(=O)N3CCOCC3)c1)CC2 returned HT1080NT lethal -2.6%, SW480 rerep -4.7%, KB-V1 MDR tox inactive, HT1080 IDH1KD tx 0.0%, KB-3-1 cytotox inactive and MCF10A rereplic -1.5%.
Clc1ccccc1OCCCCn1ccnc1 was read as HT1080NT lethal 7.9%[9.24 µM], SW480 rerep -6.4%, KB-V1 MDR tox inactive, HT1080 IDH1KD tx 4.7%, KB-3-1 cytotox inactive and MCF10A rereplic -1.4%.
`COC(=O)c1c[nH]n2c(=O)c(Cl)c(C)nc12` gave HT1080NT lethal -3.8%, SW480 rerep -4.3%, KB-V1 MDR tox inactive, HT1080 IDH1KD tx 1.0%, KB-3-1 cytotox inactive and MCF10A rereplic inconclusive.
`CCC(c1nnnn1C(C)(C)C)N1CCN(c2cc(Cl)ccc2C)CC1` (stereo unspecified) gave HT1080NT lethal -13.7%, SW480 rerep inconclusive, KB-V1 MDR tox inactive, HT1080 IDH1KD tx -19.5%, KB-3-1 cytotox inactive and MCF10A rereplic 13µM*.
`Cc1ccc(Oc2ccccc2NC(=O)CSCC(=O)Nc2cc(C)on2)cc1` gave HT1080NT lethal inconclusive, SW480 rerep -4.7%, KB-V1 MDR tox 4.61µM*, HT1080 IDH1KD tx inconclusive, KB-3-1 cytotox inconclusive and MCF10A rereplic inconclusive.
`COc1ccc2c(c1)sc(N)[n+]2Cc1cc(C)cc2cccnc12` gave HT1080NT lethal inconclusive, SW480 rerep 8.2µM*, KB-V1 MDR tox 4.61µM*, HT1080 IDH1KD tx 5.17µM*, KB-3-1 cytotox 4.61µM* and MCF10A rereplic 4.61µM*.
Screening COc1cc(C(=O)Nc2nc(-c3ccc(F)cc3)cs2)ccc1OCC(=O)N1CCOCC1 returned HT1080NT lethal -18.7%, SW480 rerep 0.5%, KB-V1 MDR tox inactive, HT1080 IDH1KD tx -2.8%, KB-3-1 cytotox inactive and MCF10A rereplic 23.1µM*.
For Cc1cccc(OCCCN2C(=O)C(=O)c3cc(C)ccc32)c1 the results were HT1080NT lethal -19.8%, SW480 rerep inconclusive, KB-V1 MDR tox inconclusive, HT1080 IDH1KD tx -1.4%, KB-3-1 cytotox inconclusive and MCF10A rereplic inconclusive.
`OC1CC2CCC(C1)N2CCCN1c2ccccc2Sc2ccc(Cl)cc21` (stereo unspecified) gave HT1080NT lethal inconclusive, SW480 rerep inconclusive, KB-V1 MDR tox inconclusive, HT1080 IDH1KD tx 4.61µM*, KB-3-1 cytotox inconclusive and MCF10A rereplic inconclusive.
Screening O=C(Cc1ccc(F)cc1)N/N=C/c1ccc(-c2ccc(Cl)c(C(=O)O)c2)o1 returned HT1080NT lethal 1.2%, SW480 rerep -5.7%, KB-V1 MDR tox inactive, HT1080 IDH1KD tx -5.8%, KB-3-1 cytotox inactive and MCF10A rereplic inconclusive.
For Cc1ccc(C(=O)NNc2cc(N3CCCC3)nc(N3CCCC3)n2)cc1 the results were HT1080NT lethal 6.2%, SW480 rerep 10.0%, KB-V1 MDR tox 1.46µM*, HT1080 IDH1KD tx 3.2%, KB-3-1 cytotox inactive and MCF10A rereplic 18.9%.
Screening Cc1c(C#N)c(NC(=O)CCl)n(Cc2ccccc2)c1C returned HT1080NT lethal inconclusive, SW480 rerep inconclusive, KB-V1 MDR tox inconclusive, HT1080 IDH1KD tx 1.64µM*, KB-3-1 cytotox 10.3µM* and MCF10A rereplic inconclusive.
`Cc1ccc(NCc2nnc(SCC(=O)N3c4ccccc4Sc4ccccc43)o2)c(C)c1` gave HT1080NT lethal 3.1%, SW480 rerep -126.8%, KB-V1 MDR tox 6.51µM*, HT1080 IDH1KD tx -1.0%, KB-3-1 cytotox inactive and MCF10A rereplic -1.1%.
`CC1=C(C(=O)OCc2ccccc2)C(c2ccc(N(C)C)cc2)NC(=O)N1` (stereo unspecified) gave HT1080NT lethal -19.2%, SW480 rerep inconclusive, KB-V1 MDR tox inconclusive, HT1080 IDH1KD tx -7.7%, KB-3-1 cytotox inactive and MCF10A rereplic inconclusive.
`Cc1cccc(C)c1-n1nnnc1C(c1ccnc2ccccc12)N(C)Cc1ccccc1` (stereo unspecified) gave HT1080NT lethal 9.1%, KB-V1 MDR tox inactive, HT1080 IDH1KD tx 10.6% and KB-3-1 cytotox inconclusive.
COc1ccc(-n2nnnc2-c2ccccc2)cc1 was read as HT1080NT lethal 5.62µM*, SW480 rerep -5.0%, KB-V1 MDR tox 9.2µM*, HT1080 IDH1KD tx inconclusive, KB-3-1 cytotox 6.51µM* and MCF10A rereplic 2.1%.
O=C(COC(=O)c1ccccc1)Nc1ccccc1Br was read as HT1080NT lethal 17.3%, SW480 rerep 0.4%, KB-V1 MDR tox inactive, HT1080 IDH1KD tx 17.8%, KB-3-1 cytotox inactive and MCF10A rereplic -3.1%.
`CSc1nc(N)nc(SCC(=O)c2ccc(C)cc2)c1C#N` gave HT1080NT lethal inconclusive, SW480 rerep inconclusive, KB-V1 MDR tox inactive, HT1080 IDH1KD tx inconclusive, KB-3-1 cytotox inactive and MCF10A rereplic 5.8µM*.
`CCCCCCCCCCOC(=O)Cn1c(COc2ccccc2C)[n+](C)c2ccccc21` gave HT1080NT lethal 23.1µM*, SW480 rerep inconclusive, KB-V1 MDR tox inactive, HT1080 IDH1KD tx 11.6µM*, KB-3-1 cytotox inconclusive and MCF10A rereplic inconclusive.
Cc1ccc(CNC(=O)C2CCN(c3nnc(N4CCCC4=O)s3)CC2)cc1 was read as HT1080NT lethal -3.3%, SW480 rerep -4.6%, KB-V1 MDR tox inactive, HT1080 IDH1KD tx -2.6%, KB-3-1 cytotox inactive and MCF10A rereplic 16.5%.
